# The full list was thinned out, with hits kept by preference.
# Dicer processing = blocks human Dicer maturation of pre-miR-21; Q9UPY3; cat-ELCCA pre-miR-21 Dicer processing, chemiluminescence; active compounds read high; z-score at 25 µM; actives 6% (n = 47,000); AID 1347074; in the data active = z-score above about 3, passing the limit was not always enough;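 note: higher signal means more uncleaved substrate so more Dicer inhibition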
# Numbers stand for hits; – = inactive.
SMILES,Dicer processing
CNC(=S)NNC(=O)CSc1cc(C(F)(F)F)nc2ccccc12,–
Cn1c(=O)c(/C(N)=N/O)cn(-c2ccccc2)c1=O,–
CN1CCN(C(=O)c2cnn3c(C(F)(F)F)cc(-c4ccco4)nc23)CC1,–
Cc1ccc(Cc2cc(-c3ccc(C)cc3)n[nH]c2=O)cc1,–
O=C(O)CSCC(=O)NCC1COc2ccccc2O1 (centres undefined),–
O=C(Nc1c(-c2ccccc2)c2cc(Br)ccc2[nH]c1=O)c1ccccc1Cl,–
Cc1c(Cl)cccc1NC(=S)/N=C/N(C)C,–
CCCCc1c(O)nc(SCCN(CC)CC)n(-c2ccccc2)c1=O,3.3
CC(C)(C)OC(=O)N[C@@H](Cc1cccc(F)c1)C(=O)O,–
CC1(C)CC(=O)C2=C(C1)Nc1ccccc1NC2c1cccc(Br)c1 (centres undefined),3.5
COc1cccc(C(=O)Nc2nc(SCc3ccc(Cl)cc3)n[nH]2)c1,–
COc1cccc(-c2cc3nc(C(F)(F)F)cc(-c4cccs4)n3n2)c1,–
CC1=CC(C)(C)N(C(=O)Nc2ccccc2)c2ccccc21,3.5
CC(=O)Nc1ccc(-n2sc3c(c2=S)-c2cc(C)ccc2NC3(C)C)cc1,–
O=C1CN(S(=O)(=O)c2ccccc2)C(c2ccccc2)c2cc(Br)ccc2N1 (centres undefined),–
CC(=O)OCCOCn1cnc2c(=O)[nH]c(N)nc21,–
O=C(CSc1nc2ccccc2s1)N1CCOCC1,–
S=C(Nc1ccc2c(c1)OCCO2)Nc1ccccc1N1CCOCC1,–
COc1cc(CN2CCN(Cc3ccc4c(c3)OCO4)CC2)cc(OC)c1,–
COc1cc(OC)c(C(F)(F)F)cc1NCN1C(=O)CCC1=O,–
C=CCSc1n[nH]c(=O)n1-c1ccc(Cl)cc1,–
COC(=O)c1ccsc1NC(=O)c1cccs1,–
Cn1c(-c2ccc(F)cc2)cnc1NCc1cc(Cl)ccc1O,5.61
CCCCOC(=O)n1c(=O)oc2cc(S(=O)(=O)Nc3ccc(C)cc3)ccc21,3.3
CCOC(=O)c1c(C)nn(-c2ncccc2NC(=S)NC(=O)c2ccccc2)c1C,–
SMILES,Dicer processing
O=C(Oc1cc2ccccc2cc1C(=O)O)c1cccc(Cl)c1,–
Cc1ccc(C)c(Oc2coc3cc(OC(=O)c4ccco4)ccc3c2=O)c1,–
O=c1ccc([N+](=O)[O-])cn1C1CCCCO1 (centres undefined),–
CCOC(=O)N1CCc2c(sc3c2C(=O)NC(c2cc4c(cc2Cl)OCO4)N3)C1 (centres undefined),–
COc1cc(C2c3c(oc4ccc(F)cc4c3=O)C(=O)N2Cc2ccc(C)cc2)ccc1O (centres undefined),4.78
CC1=C(C(=O)OC2CCCCC2)C(c2coc3ccc(C)cc3c2=O)C2=C(CCCC2=O)N1 (centres undefined),3.2
O=C(Nc1ccc(Cl)cc1O)c1ccco1,5.69
c1ccc(-c2c(-c3ccccc3)n(Cc3ccco3)c3ncnc(NCCCn4ccnc4)c23)cc1,3.94
c1ccc(-c2nnc(NCc3nc4ccccc4[nH]3)c3ccccc23)cc1,–
CSc1nc(NCc2ccccc2)c2c3c(sc2n1)CC(C)CC3 (centres undefined),–
O=C1OC(c2cccnc2Oc2ccc(Cl)cc2)=N/C1=C\c1ccc(C(F)(F)F)cc1,–
O=C(CSc1nc2ccccc2nc1N1CCCCC1)N1CCN(C2CCCC2)CC1,–
Cc1cc2nc(SCCO)nc(C)c2cc1C,–
O=c1c2cn[nH]c2[nH]c(=S)n1-c1cccc(C(F)(F)F)c1,–
C/C=C/C(=O)N(CC)c1ccccc1C,3.57
CC12CC3(C)CC(C)(C1)CC(C(=O)O)(C2)C3,–
Cc1cc(C)nc(SCC(=O)c2ccccc2)n1,–
O=C(Nc1ccc(Cl)cc1)ON=C1CC2CCCC(C1)N2Cc1ccccc1,–
COc1ccc(-n2cccc2)c([N+](=O)[O-])c1,–
c1ccc(-c2ccc(-c3cnc(-c4ccncc4)s3)cc2)cc1,3.1
COc1ccc(Oc2cccc(Cl)c2CNC(=O)Nc2ccc(OCc3ccccc3)cc2)cc1,–
N#Cc1nc(COc2ccccc2)oc1NCc1ccc2c(c1)OCO2,–
COc1ccc(NC2CC(=O)N(c3cccc4ccccc34)C2=O)cc1 (centres undefined),–
CCOc1ccc(Nc2nc3ccccc3c(=O)s2)cc1,–
O=C(Oc1ccccc1Oc1ccc(C(F)(F)F)cc1[N+](=O)[O-])c1cc2ccccc2s1,–
SMILES,Dicer processing
N#C/C(=C\NCc1ccco1)S(=O)(=O)c1ccc(Cl)cc1,–
CC1CN(c2nc3c(Cl)cc(Cl)cc3s2)CC(C)O1 (centres undefined),–
COc1ccc(-n2cnc3ccccc3c2=O)cc1,–
CCOC(=O)c1nnn2c1nc(N1CCN(C)CC1)c1ccccc12,–
Nc1nc(-c2ccncc2)nc2sc3c(c12)CCCCC3,4.1
c1cc2c(cc1CNCCCN1CCOCC1)OCO2,5.8

# Screens (PubChem BioAssay)
